Compound activity deposited in PubChem BioAssay by National Center for Advancing Translational Sciences (NCATS).
TDP1 cell CPT: qHTS for Inhibitors of human tyrosyl-DNA phosphodiesterase 1 (TDP1): qHTS in cells in presence of CPT; chicken DT40 Tdp1-/-;hTDP1 cells + 20 nM CPT, ATP luminescence, 48 h; Potency, µM (series often up to 46.2 µM), for inactives: at the top dose activity change, negative = growth inhibition, hits mostly inhibitors; hit rate 12% among 420,000; note: nearly all actives have a fitted effect of over 55% in size
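Chicken DT40 Tdp1-/- cells complemented with human TDP1, 400 cells/well, exposed to compounds plus 20 nM camptothecin for at least 48 h at 37 C; viability read as ATP content by CellTiter-Glo luminescence.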
KB-V1 MDR tox: qHTS assay for MDR1-selective chemotherapeutics: Primary screen using the drug-selected MDR subline cells KB-V1. AID 1347076, 2019. Potency, µM (top dose mostly 46.1 µM), hits mostly cytotoxic. hit rate 3.4% among 400,000. KB-V1 MDR cells viability, CellTiter-Glo, 72 h; note: nearly all actives have a fitted effect of over 60% in size
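Cytotoxicity via CellTiter-Glo luminescence after 72 h compound exposure at 37 degrees C. Cells: drug-selected KB-V1 line, DMEM phenol-red free plus 10% FBS. Compounds tested at multiple concentrations; normalized data fitted to concentration-effect curves.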
HT1080 IDH1KD tx: qHTS for induction of synthetic lethality in tumor cells producing 2HG: qHTS for the HT-1080-IDH1KD cell line | HT-1080 IDH1 knockdown viability, ATP luminescence, 48 h | Potency, µM (highest dose often 46.1 µM), for inactives: top-dose activity, negative = toxicity, actives largely listed as cytotoxic | hit rate 2% among 360,000;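 note: 0% = DMSO wells and -100% = cell-free medium wells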
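Using the IDH1-knockdown HT-1080 line run in the same batch and compound series as the NT line, viability after 48 h at 37 °C was determined by CellTiter-Glo luminescence and expressed as % activity.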
HT1080-NT tox: qHTS for induction of synthetic lethality in tumor cells producing 2HG: qHTS for the HT-1080-NT fibrosarcoma cell line; hit rate 1.6% among 360,000; HT-1080-NT fibrosarcoma viability, CellTiter-Glo ATP luminescence, 48 h; Potency, µM (highest dose often 46.1 µM), for the others: top-dose activity, negative = less viability, most hits filed as cytotoxic;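 note: NT is the 2HG producing partner of a matched IDH1 knockdown line; 0% = DMSO-treated cells and -100% = media-only wells without cells; nearly all actives have a fitted effect of over 55% in size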
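750 cells/well, RPMI + 5% FBS; 2 h settle, compound pin-transfer, 48 h at 37 degrees C. CellTiter-Glo 10 min RT, luminescence. Normalized to DMSO and media-only wells.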
KB-3-1 cytotox: qHTS assay for MDR1-selective chemotherapeutics: Primary screen using the parental adenocarcinoma cell KB-3-1. hit rate 1.4% among 400,000. Potency, µM (highest dose often 46.1 µM), hits mostly cytotoxic. KB-3-1 viability, CellTiter-Glo ATP luminescence, 72 h; note: nearly all actives have a fitted effect of over 60% in size
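Luminescent ATP read-out (CellTiter-Glo) measures survival of drug-naive KB-3-1 cells after 72 h compound exposure at 37 °C. Titration series was screened from lowest to highest concentration, with DMSO vehicle plates as background controls.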
DT40 TDP1 no CPT: qHTS for Inhibitors of human tyrosyl-DNA phosphodiesterase 1 (TDP1): qHTS in cells in absence of CPT; DT40 Tdp1-/- hTDP1 cells, no CPT, ATP luminescence, 48 h; Potency, µM (top dose mostly 46.2 µM), for inactives: at the top dose activity change, negative = growth inhibition, actives largely listed as inhibitors; hit rate 15% among 420,000; AID 686978, 2013; note: nearly all actives have a fitted effect of over 55% in size
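Compound effects on proliferation are scored in DT40 Tdp1-/-;hTDP1 cells in the absence of CPT. ATP levels (CellTiter-Glo luminescence) are recorded after a ≥48 hr, 37 °C incubation.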
* hit, by the source's call; i = inactive; ? = inconclusive; / = not tested or not shown; [ ] = remark or other dose. This is a sample that favours compounds with a hit; in the whole collection about 19% have one here. Calls come from the whole dose curve; as a rule, active = well fitted curve in the direction sought with a large enough effect; inconclusive = small, poorly fitted or top-dose-only effect, or another doubt; inactive = no such curve, though single readings can be large; an effect the other way counts as inactive or inconclusive. Unless noted, % is set by controls: 0 for no effect and ±100 for the full control effect; potency is the fitted concentration of half-maximal effect.

SMILES	TDP1 cell CPT	KB-V1 MDR tox	HT1080 IDH1KD tx	HT1080-NT tox	KB-3-1 cytotox	DT40 TDP1 no CPT
CCn1c(C)nc([N+](=O)[O-])c1Sc1ccc(F)cc1	?	i	-12%	-1%	i	16µM*
CCC(C)NCCCCOc1cc(C)cc(C(C)C)c1 (stereo not drawn)	?	?	?	?	i	18µM*
Cc1cccc(-c2cccc(NC(=O)C3CCCN(C(=O)c4ocnc4C)C3)c2)c1 (stereo not drawn)	23µM*	/	-20%	1%	/	21µM*
CCOC(=O)c1sc2c(c1C)c(=O)n(CCO)c(=O)n2Cc1ccccc1	15µM*	i	2%	?	i	16µM*
CCN(CC)S(=O)(=O)c1ccc(N2CCOCC2)c(NC(=O)COc2ccccc2C)c1	21µM*	i	-9%	-7%	i	18µM*
Cc1cccc(C)c1Nc1c(-c2ccsc2)nc2ccccn12	7.3µM*	i	/	/	i	5.8µM*
COC(=O)C1C2CC3c4[nH]c5cc(OC)ccc5c4CCN3CC2CC(OC2CCCCO2)C1OC (stereo not drawn)	?	i	1%	6%	i	?
C=C1C=C(C(F)F)n2ncc(C(=O)N3CCc4ccccc4C3)c2N1	?	i	/	/	?	?
COCCCNc1nc2ccccc2nc1NS(=O)(=O)c1ccc(C)cc1C	-11%	i	0%	-6%	i	-6%
COc1ccc(N2CC(NC(=O)c3c(F)cccc3Cl)CC2=O)cc1OC (stereo not drawn)	7%	i	/	/	i	5%
Cc1ccc(CCNC(=O)CCn2c(=O)c3cccn3c3ccc(F)cc32)cc1	?	?	-13%	-5%	i	18µM*
O=C(NCC(=O)N(CCN1CCOCC1)C(C(=O)NC1CCCC1)c1ccccc1)c1cccs1 (stereo not drawn)	-13%	i	-1%	4%	i	-5%
CCN(CC)c1ccc(/C=N/Nc2nc(C)cc(C)n2)cc1	23µM*	i	-9%	-6%	i	18µM*
Cc1ccc(C(=O)O/N=C(\N)c2cccc([N+](=O)[O-])c2)cc1	-30%	i	-10%	2%[9.24 µM]	i	-15%
CC(=O)Nc1ccc(-c2ccnc3c2CC(C)(C(=O)NCc2ccncc2)O3)cc1 (stereo not drawn)	6%	i	0%	12%	i	1%
C=CCN(CC=C)CC(O)Cn1c2ccccc2c2ccccc21 (stereo not drawn)	?	i	?	?	i	23µM*
COc1ccc(Cc2nc3ccc(C(=O)NCCc4ccc(Cl)cc4)cc3o2)cc1	-29%	i	/	/	i	?
O=C(NCC(O)c1ccccc1)c1cccs1 (stereo not drawn)	-2%	i	4%	14%	i	-17%
CCN1C(=O)c2cccc3c(S(=O)(=O)N(C(=O)c4cccnc4)c4ccc(OC)cc4)ccc1c23	?	i	?	?	i	12µM*
CC(=O)c1ccc(Nc2nc(C)cc(C)n2)cc1	-7%	i	20%	17%	i	1%
COc1ccccc1NC(=O)C(=O)/C=C(\O)c1ccccc1	15µM*	18µM*	10%	-6%	i	15µM*
O=C(CSc1nnc(NC(=O)C2CC(=O)N(c3ccc(F)cc3)C2)s1)NCc1ccco1 (stereo not drawn)	-15%	i	?	-6%	i	-9%
CC(C)(C)CN1C(N)=NC[C@H]1Cc1ccc(O)cc1	?	i	11%	12%	i	?
COc1ccccc1-c1cc2nc(NCCOc3ccccc3)ccn2n1	18µM*	i	?	?	i	16µM*
O=C(Nc1nc2c(F)cc(F)cc2s1)c1ccco1	-1%	i	-2%	5%	i	-28%
SMILES	TDP1 cell CPT	KB-V1 MDR tox	HT1080 IDH1KD tx	HT1080-NT tox	KB-3-1 cytotox	DT40 TDP1 no CPT
CCc1cc2c(C)ccc(C)c2nc1SCC(=O)Nc1c[nH]c(=O)[nH]c1=O	?	i	-12%	-2%	i	12µM*
CCCCNC(=O)c1cccc(-n2c(C)nc3cccnc32)c1	-4%	i	/	/	i	-28%
Cc1ccc(S(=O)(=O)/N=C2\C=C(NS(=O)(=O)c3ccccc3)C(=O)c3ccccc32)cc1	21µM*	i	?	?	i	26µM*
COc1cccc(/C=N/NC(=O)c2c(C)nc3ccc(Cl)cn23)c1O	0.92µM*	?	?	-29%	?	1µM*
CCOCN(C(=O)Cn1c(CC(C)C)nc2ccccc21)c1c(C)cccc1CC	?	i	/	/	i	23µM*
COc1ccccc1CNC(=O)CCC1N=C2c3ccccc3N=C(SCC(=O)Nc3ccc(N(C)C)cc3)N2C1=O (stereo not drawn)	?	i	/	/	i	21µM*
Cc1noc(C)c1CSc1ccccc1C(=O)N(C)CC(=O)Nc1cccc(F)c1	-13%	i	-3%	-5%	i	-22%
COc1ccc(CC(=O)Nc2c(C(=O)N3CCN(c4ccccc4)CC3)oc3ccccc23)cc1OC	?	i	-12%	-20%	i	?
COc1ccc(/C=N\NC(=O)c2ccccc2OC)cc1COc1ccccc1C	16µM*	i	-1%	-8%	i	?
COc1ccc(NC(=O)CN(C)C(=O)c2sc3cc(Cl)ccc3c2Cl)cc1	-17%	?	1%	7%	i	?
O=c1[nH]c(SCc2ccc(Cl)cc2)nc2ccccc12	-22%	i	1%	1%	?	-11%
CC(C)Oc1cccc(C(=O)C2CCCN(C(=O)c3ccsc3)C2)c1 (stereo not drawn)	1%	i	9%	0%	i	-1%
Cc1cccc(C(=O)c2c(N)sc3c2CCC(C)C3)c1 (stereo not drawn)	?	?	5%	1%	i	?
